Counter-ions that a name gives are not always drawn.
What was measured:
Assay in all cases: phenotypically active (imaging signature differs from DMSO and reproducible) at any of 0.3-9 uM (binary (1 = active, 0 = inactive)); higher = active
Conditions in all cases: treatment time: 24 h
A549-ACTB-RAB5A = system: A549-ACTB-RAB5A
Outline: (§1)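 Live-cell features were measured per well and normalised to solvent control wells after fifteen gene-edited A549, HepG2 and WPMY1 reporter lines had been treated for 24 h at 0.3, 1, 3 or 9 µM in four wells each. A condition was deviating when ≥3 of 4 wells sat beyond the 95th percentile of control Euclidean distances. It was reproducible when the median replicate Pearson correlation exceeded the 95th percentile of non-replicates. Phenotypic activity demanded both.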

A549-CANX-COX4 = system: A549-CANX-COX4
Outline: as §1

A549-GM130-SQSTM1 = system: A549-GM130-SQSTM1
Outline: as §1

A549-TP53BP1-CLTA = system: A549-TP53BP1-CLTA
Outline: as §1

A549-TUBA1B-RELA = system: A549-TUBA1B-RELA
Outline: as §1

HepG2-ACTB-RAB5A = system: HepG2-ACTB-RAB5A
Outline: as §1

HepG2-CANX-COX4 = system: HepG2-CANX-COX4
Outline: as §1

HepG2-GM130-SQSTM1 = system: HepG2-GM130-SQSTM1
Outline: as §1

HepG2-TP53BP1-CLTA = system: HepG2-TP53BP1-CLTA
Outline: as §1

HepG2-TUBA1B-RELA = system: HepG2-TUBA1B-RELA
Outline: as §1

WPMY1-ACTB-RAB5A = system: WPMY1-ACTB-RAB5A
Outline: as §1

WPMY1-CANX-COX4 = system: WPMY1-CANX-COX4
Outline: as §1

WPMY1-GM130-SQSTM1 = system: WPMY1-GM130-SQSTM1
Outline: as §1

WPMY1-TP53BP1-CLTA = system: WPMY1-TP53BP1-CLTA
Outline: as §1

WPMY1-TUBA1B-RELA = system: WPMY1-TUBA1B-RELA
Outline: as §1

Measured: phenotypically active

CCOc1cc(C=O)ccc1O [Ethylvanilline]
inactive: A549-ACTB-RAB5A 0 | A549-CANX-COX4 0 | A549-GM130-SQSTM1 0 | A549-TP53BP1-CLTA 0 | A549-TUBA1B-RELA 0 | HepG2-ACTB-RAB5A 0 | HepG2-CANX-COX4 0 | HepG2-GM130-SQSTM1 0 | HepG2-TP53BP1-CLTA 0 | HepG2-TUBA1B-RELA 0 | WPMY1-ACTB-RAB5A 0 | WPMY1-CANX-COX4 0 | WPMY1-GM130-SQSTM1 0 | WPMY1-TP53BP1-CLTA 0 | WPMY1-TUBA1B-RELA 0

O=C1CCC[C@@H]2[C@H]3CCCN4CCC[C@@H](CN12)[C@@H]34 [Matrine]
inactive: A549-ACTB-RAB5A 0 | A549-CANX-COX4 0 | A549-GM130-SQSTM1 0 | A549-TP53BP1-CLTA 0 | A549-TUBA1B-RELA 0 | HepG2-ACTB-RAB5A 0 | HepG2-CANX-COX4 0 | HepG2-GM130-SQSTM1 0 | HepG2-TP53BP1-CLTA 0 | HepG2-TUBA1B-RELA 0 | WPMY1-ACTB-RAB5A 0 | WPMY1-CANX-COX4 0 | WPMY1-GM130-SQSTM1 0 | WPMY1-TP53BP1-CLTA 0 | WPMY1-TUBA1B-RELA 0

C=CCC1(C(C)C#CCC)C(=O)NC(=O)N(C)C1=O (stereo not given) [methohexital]
inactive: A549-ACTB-RAB5A 0 | A549-CANX-COX4 0 | A549-GM130-SQSTM1 0 | A549-TP53BP1-CLTA 0 | A549-TUBA1B-RELA 0 | HepG2-ACTB-RAB5A 0 | HepG2-CANX-COX4 0 | HepG2-GM130-SQSTM1 0 | HepG2-TP53BP1-CLTA 0 | HepG2-TUBA1B-RELA 0 | WPMY1-ACTB-RAB5A 0 | WPMY1-CANX-COX4 0 | WPMY1-GM130-SQSTM1 0 | WPMY1-TP53BP1-CLTA 0 | WPMY1-TUBA1B-RELA 0

C=C[C@]12CN(C)[C@@H]3[C@H]4CO[C@H](C[C@H]41)[C@]1(C(=O)Nc4ccccc41)[C@@H]32 [Gelsemine]
inactive: A549-ACTB-RAB5A 0 | A549-CANX-COX4 0 | A549-GM130-SQSTM1 0 | A549-TP53BP1-CLTA 0 | A549-TUBA1B-RELA 0 | HepG2-ACTB-RAB5A 0 | HepG2-CANX-COX4 0 | HepG2-GM130-SQSTM1 0 | HepG2-TP53BP1-CLTA 0 | HepG2-TUBA1B-RELA 0 | WPMY1-ACTB-RAB5A 0 | WPMY1-CANX-COX4 0 | WPMY1-GM130-SQSTM1 0 | WPMY1-TP53BP1-CLTA 0 | WPMY1-TUBA1B-RELA 0

CCC1(CC)C(=O)NC(=O)N(C)C1=O [metharbital]
inactive: A549-ACTB-RAB5A 0 | A549-CANX-COX4 0 | A549-GM130-SQSTM1 0 | A549-TP53BP1-CLTA 0 | A549-TUBA1B-RELA 0 | HepG2-ACTB-RAB5A 0 | HepG2-CANX-COX4 0 | HepG2-GM130-SQSTM1 0 | HepG2-TP53BP1-CLTA 0 | HepG2-TUBA1B-RELA 0 | WPMY1-ACTB-RAB5A 0 | WPMY1-CANX-COX4 0 | WPMY1-GM130-SQSTM1 0 | WPMY1-TP53BP1-CLTA 0 | WPMY1-TUBA1B-RELA 0

CCCCCOc1ccc(C(=O)c2cccc3ccccc23)c2ccccc12
inactive: A549-ACTB-RAB5A 0 | A549-CANX-COX4 0 | A549-GM130-SQSTM1 0 | A549-TP53BP1-CLTA 0 | A549-TUBA1B-RELA 0 | HepG2-ACTB-RAB5A 0 | HepG2-CANX-COX4 0 | HepG2-GM130-SQSTM1 0 | HepG2-TP53BP1-CLTA 0 | HepG2-TUBA1B-RELA 0 | WPMY1-ACTB-RAB5A 0 | WPMY1-CANX-COX4 0 | WPMY1-GM130-SQSTM1 0 | WPMY1-TP53BP1-CLTA 0 | WPMY1-TUBA1B-RELA 0

NC(=S)N/N=C/c1coc2ccccc2c1=O
inactive: A549-ACTB-RAB5A 0 | A549-CANX-COX4 0 | A549-GM130-SQSTM1 0 | A549-TP53BP1-CLTA 0 | A549-TUBA1B-RELA 0 | HepG2-ACTB-RAB5A 0 | HepG2-CANX-COX4 0 | HepG2-GM130-SQSTM1 0 | HepG2-TP53BP1-CLTA 0 | HepG2-TUBA1B-RELA 0 | WPMY1-ACTB-RAB5A 0 | WPMY1-CANX-COX4 0 | WPMY1-GM130-SQSTM1 0 | WPMY1-TP53BP1-CLTA 0 | WPMY1-TUBA1B-RELA 0

CC(C)[N+](C)(CCC(C(N)=O)(c1ccccc1)c1ccccc1)C(C)C [isopropamide-iodide]
inactive: A549-ACTB-RAB5A 0 | A549-CANX-COX4 0 | A549-GM130-SQSTM1 0 | A549-TP53BP1-CLTA 0 | A549-TUBA1B-RELA 0 | HepG2-ACTB-RAB5A 0 | HepG2-CANX-COX4 0 | HepG2-GM130-SQSTM1 0 | HepG2-TP53BP1-CLTA 0 | HepG2-TUBA1B-RELA 0 | WPMY1-ACTB-RAB5A 0 | WPMY1-CANX-COX4 0 | WPMY1-GM130-SQSTM1 0 | WPMY1-TP53BP1-CLTA 0 | WPMY1-TUBA1B-RELA 0

CC(C)NCC(O)c1ccc(N)c(C#N)c1 (stereo not given) [Cimaterol]
inactive: A549-ACTB-RAB5A 0 | A549-CANX-COX4 0 | A549-GM130-SQSTM1 0 | A549-TP53BP1-CLTA 0 | A549-TUBA1B-RELA 0 | HepG2-ACTB-RAB5A 0 | HepG2-CANX-COX4 0 | HepG2-GM130-SQSTM1 0 | HepG2-TP53BP1-CLTA 0 | HepG2-TUBA1B-RELA 0 | WPMY1-ACTB-RAB5A 0 | WPMY1-CANX-COX4 0 | WPMY1-GM130-SQSTM1 0 | WPMY1-TP53BP1-CLTA 0 | WPMY1-TUBA1B-RELA 0

CC(=O)O[C@H]1C[C@@H]2CC[C@@H]3[C@H](CC[C@@]4(C)[C@H]3C[C@H]([N+]3(C)CCCCC3)[C@@H]4OC(C)=O)[C@@]2(C)C[C@@H]1[N+]1(C)CCCCC1 [pancuronium]
inactive: A549-ACTB-RAB5A 0 | A549-CANX-COX4 0 | A549-GM130-SQSTM1 0 | A549-TP53BP1-CLTA 0 | A549-TUBA1B-RELA 0 | HepG2-ACTB-RAB5A 0 | HepG2-CANX-COX4 0 | HepG2-GM130-SQSTM1 0 | HepG2-TP53BP1-CLTA 0 | HepG2-TUBA1B-RELA 0 | WPMY1-ACTB-RAB5A 0 | WPMY1-CANX-COX4 0 | WPMY1-GM130-SQSTM1 0 | WPMY1-TP53BP1-CLTA 0 | WPMY1-TUBA1B-RELA 0

Clc1ccc2c(c1)C(c1ccccc1)=NCc1nncn1-2 [estazolam]
inactive: A549-ACTB-RAB5A 0 | A549-CANX-COX4 0 | A549-GM130-SQSTM1 0 | A549-TP53BP1-CLTA 0 | A549-TUBA1B-RELA 0 | HepG2-ACTB-RAB5A 0 | HepG2-CANX-COX4 0 | HepG2-GM130-SQSTM1 0 | HepG2-TP53BP1-CLTA 0 | HepG2-TUBA1B-RELA 0 | WPMY1-ACTB-RAB5A 0 | WPMY1-CANX-COX4 0 | WPMY1-GM130-SQSTM1 0 | WPMY1-TP53BP1-CLTA 0 | WPMY1-TUBA1B-RELA 0

CCCN1CCC[C@@H]2Cc3n[nH]cc3C[C@H]21 [(-)-Quinpirole hydrochloride]
inactive: A549-ACTB-RAB5A 0 | A549-CANX-COX4 0 | A549-GM130-SQSTM1 0 | A549-TP53BP1-CLTA 0 | A549-TUBA1B-RELA 0 | HepG2-ACTB-RAB5A 0 | HepG2-CANX-COX4 0 | HepG2-GM130-SQSTM1 0 | HepG2-TP53BP1-CLTA 0 | HepG2-TUBA1B-RELA 0 | WPMY1-ACTB-RAB5A 0 | WPMY1-CANX-COX4 0 | WPMY1-GM130-SQSTM1 0 | WPMY1-TP53BP1-CLTA 0 | WPMY1-TUBA1B-RELA 0

Reference: the supplement of paper PMC7411054
